Holding throughout (assay): PBM binding z-score (relative to random genomic background probes); higher = stronger binding; sequences stand for … in GC…GCGATTGACAGCGTAGAATGAAGG
Assay [1] concerns RARb homodimer (NR concentration 270 nM). In outline: (§1)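 Custom Agilent 4×180K protein-binding microarrays carried double-stranded probes. Their 34-nt variable regions held direct-repeat seeds, single-nucleotide variants, half-site ablations and random human genomic background sequences. Arrays were incubated 1 h with ligand-free nuclear receptor dimers in PBS pH 7.4, 2% milk, 0.02% Triton X-100, 1 mM DTT, 0.2 mg/mL BSA and 0.4 mg/ml salmon testes DNA. Antibodies against each partner (one per run) detected binding, and scanned fluorescence was regression-normalized. Binding z-scores use random background probes as reference.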

In assay [2] the test system is RARg:RXRa (NR concentration 270 nM, RXRa partner concentration 90 nM). In outline: as §1
Assay [3] relates to RARg homodimer (NR concentration 270 nM). The method, boiled down:
as §1

Assay [4] concerns RXRa DBDmut IVT, anti-RXR (DBD mutation: RXRa K156A/R161A, NR concentration 90 nM). In outline: as §1
Assay [5] concerns RXRa homodimer (NR concentration 180 nM). In outline:
as §1

Assay [6] deals with THRa:RXRa (NR concentration 90 nM, RXRa partner concentration 90 nM). In outline: as §1
The subject of assay [7] is THRa homodimer (NR concentration 90 nM). The method, boiled down: as §1
For assay [8], the system named is VDR homodimer (NR concentration 270 nM). The method, boiled down:
as §1

As for TAGCCTAGGTCAGATCGGTCCAGTATACGCTATA, the PBM binding z-score in assay [1] is 1.89; in assay [2] it was 2.06; in assay [3] it was 3.2; in assay [4], -0.21; in assay [5] it was 1.2; in assay [6], 2.97. Moreover, the PBM binding z-score in assay [7] amounted to 0.0173; in assay [8], 0.23.
CCTTACGGGTCACTGACAGGGTATAGCATTTGGA: the PBM binding z-score is 2.82 in assay [1]; 5.05 in assay [2]; 4.61 in assay [3]; 1.26 in assay [4]; 4.55 in assay [5]; 2.32 in assay [6]. Moreover, the PBM binding z-score in assay [7] was -0.0972; in assay [8], 0.873.
TCTTGTAGATCAGGAGGTTAAGAAAGCTGGCCAA: the PBM binding z-score in assay [1] is 0.528; in assay [2] it was 0.46; in assay [3], 0.00207; in assay [4], 0.445; in assay [5], 1.29; in assay [6], 0.711. For the same sequence, the PBM binding z-score in assay [7] was -0.548; in assay [8], -0.308.
For TCGAGTAGGATAGGGGCATTCAGAATGGCGTCGA, the PBM binding z-score is 0.241 in assay [1]; -0.218 in assay [2]; -0.225 in assay [3]; 0.0984 in assay [4]; 0.155 in assay [5]; 0.209 in assay [6]. For the same sequence, the PBM binding z-score in assay [7] was -0.171; in assay [8], 0.237.
As to AGAAAGAGGTTATTAAGATCAGGGAATTGCGGTC, the PBM binding z-score in assay [1] was determined as 1.12; in assay [2] it was 1.78; in assay [3], 1.29; in assay [4], 1.26; in assay [5], 2.21; in assay [6], 1.39. The PBM binding z-score in assay [7] worked out at 0.443; in assay [8] it was 0.737.
TCACGGAGGACACGAAGGTCAGAGCTTTCCAGAG: the PBM binding z-score stood at 3.7 in assay [1]; 3.41 in assay [2]; 3.86 in assay [3]; 0.991 in assay [4]; 1.91 in assay [5]; 2.73 in assay [6]. The PBM binding z-score was found to be 0.917 in assay [7] and 1.42 in assay [8].
Turning to TAGCCTAGGTCAGATCGGGCCAGGATACGCTATA, the PBM binding z-score in assay [1] was 1.88; in assay [2], 2.77; in assay [3], 3.35; in assay [4], -0.775; in assay [5], 1.45; in assay [6] it was 4.2. For the same sequence, the PBM binding z-score in assay [7] was 0.225; in assay [8], -0.433.
With AGAATGAGGTTATTAAAATCAGGGAATTGCGGTC, the PBM binding z-score in assay [1] stood at 0.836; in assay [2] it was 0.827; in assay [3] it was 0.788; in assay [4] it was 1.46; in assay [5] it was 1.43; in assay [6], 1.89. In addition, the PBM binding z-score in assay [7] was determined as 0.676; in assay [8] it was 0.874.
As for TCACATAGGTAAAAGGTGAAAGTCGGTGTGGTAA, the PBM binding z-score in assay [1] came out at 1.98; in assay [2], 2.02; in assay [3], 0.992; in assay [4], 1.3; in assay [5], 3.3; in assay [6], 1.72. Further, the PBM binding z-score in assay [7] is 0.0653; in assay [8], -0.0676.
For the sequence GGAACGAAGGCATTCGAGTTGATAGCATGGCGAT, the PBM binding z-score was -0.976 in assay [1]; -0.479 in assay [2]; -0.164 in assay [3]; -0.552 in assay [4]; -0.562 in assay [5]; 0.655 in assay [6]. The PBM binding z-score in assay [7] is -1.68; in assay [8], -0.0499.
Regarding CAAACTAGGTCACGAATGGTCAAAGTCGAATGAC, the PBM binding z-score in assay [1] came to 3.87; in assay [2], 4.77; in assay [3] it was 5.18; in assay [4] it was 1.61; in assay [5] it was 3.82; in assay [6], 3.74. Further, the figures for the PBM binding z-score in assay [7] and in assay [8] were 1.51 and 0.784, respectively.
On to TCTCGGAGGACACGAAGCTCAGAGCTTTCCAGAG, for which the PBM binding z-score in assay [1] is 0.381; in assay [2], 0.265; in assay [3], 0.869; in assay [4], 0.583; in assay [5], -0.175; in assay [6], 1.23. For the same sequence, the PBM binding z-score in assay [7] was 0.177; in assay [8] it was -0.5.
On to CATACAGGGTCAGATAGGCCAGAGTAGGGACGGC, for which the PBM binding z-score in assay [1] was found to be 2.99; in assay [2], 4.18; in assay [3], 4.16; in assay [4], 1.83; in assay [5] it was 3.75; in assay [6], 2.81. Moreover, the PBM binding z-score in assay [7] was determined as 0.777; in assay [8] it was 1.47.
For the sequence GCTAGTTGGTCAGTAAAAGGTTACACACCGGTCG, the PBM binding z-score in assay [1] was 2.7; in assay [2] it was 2.11; in assay [3] it was 1.34; in assay [4], 0.00211; in assay [5], 1.59; in assay [6], 1.42. For the same sequence, the PBM binding z-score in assay [7] came to 0.424; in assay [8], 0.234.

For the origin of these results see the supplement of paper PMC6555819.
